# Results published in the supplement of paper PMC6555819.
# Experiments:
# Experiment in all cases: PBM binding z-score (relative to random genomic background probes); higher = stronger binding; sequences stand for … in GC…GCGATTGACAGCGTAGAATGAAGG
# [1] = tested on: RARb homodimer (NR concentration 270 nM)
# Summary of the method: (§1)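 Binding buffer was PBS pH 7.4 with 2% milk, 0.02% Triton X-100, 1 mM DTT, 0.2 mg/mL BSA and 0.4 mg/ml salmon testes DNA. In it, ligand-free nuclear receptor dimers were incubated 1 h on custom Agilent 4×180K protein-binding microarrays carrying double-stranded probes. Antibodies against each partner (one per run) detected binding, and z-scores were calculated against random background probes after regression normalization of scanned fluorescence.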
# [2] = tested on: RARg:RXRa (NR concentration 270 nM, RXRa partner concentration 90 nM)
# Summary of the method: as §1
# [3] = tested on: RARg homodimer (NR concentration 270 nM)
# Summary of the method: as §1
# [4] = tested on: RXRa DBDmut IVT, anti-RXR (DBD mutation: RXRa K156A/R161A, NR concentration 90 nM)
# Summary of the method: as §1
# [5] = tested on: RXRa homodimer (NR concentration 180 nM)
# Summary of the method: as §1
# [6] = tested on: THRa:RXRa (NR concentration 90 nM, RXRa partner concentration 90 nM)
# Summary of the method: as §1
# [7] = tested on: THRa homodimer (NR concentration 90 nM)
# Summary of the method: as §1
# [8] = tested on: VDR homodimer (NR concentration 270 nM)
# Summary of the method: as §1
Sequence,PBM binding z-score [1],PBM binding z-score [2],PBM binding z-score [3],PBM binding z-score [4],PBM binding z-score [5],PBM binding z-score [6],PBM binding z-score [7],PBM binding z-score [8]
CAAACTAGGTCACCGGAAGGTCAAAGGCCGCATG,5.41,8.42,7.47,1.23,6.36,4.56,2.79,2.8
AGAACGAGGGCAATGACTTGATAGCACGGGTGGC,1.08,1.18,1.67,1.64,1.08,0.826,0.042,0.435
GCATATAGGTAATACAGGGTGAAAGTCCGATTGT,0.685,0.386,0.492,0.439,0.917,3.38,0.41,0.239
ACAGACACGTGAGTGAAGGTAACTCAGCTGGACG,-0.372,-0.114,0.0531,-0.182,0.149,-0.478,-0.846,-0.417
GCGTCTGGGGCAAAGCAGGTTACCATAAGGTTGG,1.13,0.435,0.815,-0.387,0.339,3.04,0.0693,-0.358
CCTTTTAGTTGACCATAAGGGCAACCGAAGCTCG,2.13,1.55,1.08,0.818,0.506,1.8,1.51,0.92
ATCTCTAGGTAAAGCTAGTTCAGTGAATGCAAAT,0.208,0.0635,0.23,-0.0872,0.134,1.15,0.00789,0.525
ACTCGCAGGACAAAGGTCAGAGCTACGCCAGTGA,4.26,5.2,5.21,0.845,5.45,3.03,0.0955,0.474
TCTTGTAGATCAAGCAGGTTAAAAAAGCCTGAGT,0.112,0.141,-0.124,0.493,0.566,0.589,-0.577,0.272
